The record followed here is PubChem BioAssay (NCATS).

“And” between values parts separate entries of the source, which are not always exact repeats. Identical values can stand only once. Records with an inconclusive call do not appear. The source made the active and inactive calls. Unless noted, how the calls were made is not given here.

Assay [1] is described as follows: qHTS Assay for Identifying Gametocytocidal Compounds (AID 743244; active means well fitted curve in the direction sought with a large enough effect; an effect the other way counts as inactive or inconclusive; further: potency means the concentration at half of the fitted maximal effect;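 on max response: on the % scale 0 is the no-effect control and ±100 the full control effect; actives lower the fluorescent signal which means gametocytes are killed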). The note with it: P. falciparum 3D7 stage III-V gametocytes, alamarBlue, 72 h; max response: stronger effect = lower value. In outline:
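P. falciparum 3D7 stage III–V gametocytes (20,000 cells/well) were exposed to compounds for 72 h at 37 °C, 5% CO2. AlamarBlue was then added for 24 h; decreased resorufin fluorescence (Ex 525/Em 598 nm) indicated loss of viability.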

Assay [2] in a line: qHTS profiling for inhibitors of Plasmodium falciparum (3D7) proliferation (AID 743322).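 Further: infected erythrocytes exposed to compound for 72 h before lysis; 100% = DMSO vehicle wells and 0% = 0.29 µM artemisinin.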 As to conditions: P. falciparum 3D7 proliferation; at 28.7 µM (top of the series) unless noted. The gist of the method: (§1)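 Parasite DNA was quantified by SYBR Green I fluorescence (ex 485, em 535 nm) after overnight lysis in saponin/Triton buffer at room temperature. Cultures at 0.3% parasitemia and 2.5% hematocrit were first exposed to compound for 72 h at 37 C; signals were normalised to artemisinin (0.29 uM) and vehicle wells.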

A short description of assay [3]: qHTS profiling for inhibitors of Plasmodium falciparum (DD2) proliferation (AID 743323). The note with it: lower = more inhibition; at 28.7 µM (top of the series) unless noted. In outline: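 SYBR Green fluorescence (ex 485, em 535 nm) of lysed cultures gives parasite DNA content; wells normalized to artemisinin (0.29 uM) and DMSO controls. Infected red cells: 0.3% parasitemia, 2.5% hematocrit, 72 h, 37 C.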

A short description of assay [4]: qHTS profiling for inhibitors of Plasmodium falciparum (HB3) proliferation (AID 743324; active means well fitted curve in the direction sought with a large enough effect; an effect the other way counts as inactive or inconclusive;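 further: 100% = DMSO vehicle wells and 0% = artemisinin-treated control wells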). As to conditions: Plasmodium falciparum HB3 blood-stage proliferation; at 28.7 µM (top of the series) unless noted. The gist of the method:
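SYBR Green fluorescence (485 ex/535 em) of lysed cultures, incubated overnight at room temperature in the dark, quantifies parasite DNA. Infected erythrocytes at 0.3% parasitemia and 2.5% hematocrit were exposed 72 h; values normalized to DMSO and 0.29 uM artemisinin controls.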

Assay [5] in a line: qHTS assay for small molecule agonists of the antioxidant response element (ARE) signaling pathway measured by Nrf2-dependant transcriptional activity (AID 720636; active means well fitted curve in the direction sought with a large enough effect in the repeat runs; an effect the other way counts as inactive or inconclusive;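 further: HepG2 cells with an ARE-driven luciferase reporter; % of control where 0% means no effect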). The gist of the method: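 Attachment 6 hr at 37 C, then compound versus DMSO vehicle for 16 hr in ARE-luc HepG2 cells (1% dialyzed FBS); luminescence recorded 30 min after ONE-Glo addition at room temperature.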
Assay [6] can be described thus: qHTS assay for small molecule agonists of the antioxidant response element (ARE) signaling pathway measured by Nrf2-dependant transcriptional activity - cell viability counter screen (AID 720653; active means well fitted curve in the direction sought with a large enough effect in the repeat runs; an effect the other way counts as inactive or inconclusive; further: on the % scale 0 is the no-effect control and ±100 the full control effect). As to conditions: ARE-bla HepG2 viability, CellTiter-Glo ATP luminescence, 16 h; stronger effect = lower value. In outline: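 ARE-bla HepG2 cells treated with compounds for 16 h at 37C; this counter screen measures viability as intracellular ATP by CellTiter-Glo luminescence after 30 min at room temperature.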

Assay [7] can be described thus: qHTS assay for cell viability of HEK293 cells (AID 743288; active means well fitted curve in the direction sought with a large enough effect; an effect the other way counts as inactive or inconclusive; further: on the % scale 0 is the no-effect control and ±100 the full control effect; nearly all actives have a fitted effect of over 50% in size). The note with it: ATP luminescence (CellTiter-Glo), 18 h; max response: stronger effect = lower value. The gist of the method: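 Viable-cell counts were inferred from luciferase-based ATP content in HEK293 cells seeded at 2,000/well, pre-incubated ≥5 h, then dosed with DMSO-solubilised compounds for 18 h at 37 C.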

Assay [8] is described as follows: qHTS profiling of the MIPE4 collection as inhibitors of Plasmodium falciparum (3D7) proliferation (AID 743344).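 Further: scaled between DMSO vehicle wells and 0.29 µM artemisinin as full inhibition.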 The note with it: P. falciparum 3D7 in erythrocytes, SYBR Green DNA fluorescence, 72 h; at 28.5 µM (top of the series) unless noted. In outline:
as §1

Assay [9] is described as follows: qHTS profiling of the MIPE4 collection as inhibitors of Plasmodium falciparum (DD2) proliferation (AID 743345). As to conditions: P. falciparum Dd2 in erythrocytes, SYBR Green DNA, 72 h; at 28.5 µM (top of the series) unless noted. In outline:
as §1

Assay [10] can be described thus: qHTS profiling of the MIPE4 collection as inhibitors of Plasmodium falciparum (DD2) proliferation (Rep 2) (AID 743346). The note with it: P. falciparum Dd2 in erythrocytes, SYBR Green DNA, 72 h; at 28.5 µM (top of the series) unless noted. In outline: as §1
A short description of assay [11]: qHTS profiling of the MIPE4 collection as inhibitors of Plasmodium falciparum (HB3) proliferation (AID 743347).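 Further: plate controls were DMSO vehicle wells for no effect and artemisinin wells for full effect.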 The note with it: P. falciparum HB3 in erythrocytes, SYBR Green DNA, 72 h; at 28.5 µM (top of the series) unless noted. The gist of the method: as §1
In assay [12] the target is T1, Hexokinase-4 (Homo sapiens) + Glucokinase regulatory protein (Homo sapiens) (UniProt P35557+Q14397). The experiment in a line: qHTS assay for inhibitors of recombinant human GCK-GKRP interaction: Diaphorase-coupled assay (AID 743205; active means well fitted curve in the direction sought with a large enough effect; an effect the other way counts as inactive or inconclusive). The gist of the method:
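25 mM Hepes pH 7.6, 5 mM glucose, 0.4 mM ATP, 4 U/ml G6PDH; 10 nM each GST-GCK/FLAG-GKRP. Kinetic fluorescence read, 1/min × 30 min. Normalized: DMSO ± enzyme = max/min.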

Assay [13] concerns the target T1, Hexokinase-4 (Homo sapiens) + Glucokinase regulatory protein (Homo sapiens). Description: qHTS assay for inhibitors of recombinant human GCK-GKRP interaction: HTRF assay (AID 743207; active means well fitted curve in the direction sought with a large enough effect; an effect the other way counts as inactive or inconclusive;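 further: 0% = DMSO with GCK present and -100% = DMSO wells lacking GCK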). In outline:
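5 nM GST-GCK + 5 nM FLAG-GKRP + 2 uM S6P, pH 7.1 buffer (25 mM Hepes, 2 mM MgCl2, 25 mM KCl, 1 mM DTT, Tween/BSA); pin-transferred cpd; anti-FLAG XL665/anti-GST K; 60 min RT; HTRF.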

The nature of assay [14]: qHTS for compounds that reverse cellular toxicity of Amyloid beta (A-beta) peptide in yeast: LOPAC Validation Assay (AID 720559; active means well fitted curve in the direction sought with a large enough effect; an effect the other way counts as inactive or inconclusive;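 further: plate controls were DMSO for no effect and equimolar ferric chloride plus clioquinol rescue for full effect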). The gist of the method:
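Medium dispensed, compounds pinned, A-beta yeast suspension added; plates held at 30 C for 48 hr; absorbance measured at 600 nm to gauge growth; values scaled between DMSO and FeCl3/clioquinol (equimolar) controls.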

The nature of assay [15]: qHTS for Activators of Parkin Expression: LOPAC Validation Assay (NLuc Reporter) (AID 720572; active means well fitted curve in the direction sought with a large enough effect; an effect the other way counts as inactive or inconclusive). In outline:
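NLuc signal, read 10 min after reagent and following a prior FLuc read, is normalized to DMSO (0) and positive controls (100%). Cells: neuronal Parkin-promoter coincidence reporter line; compounds tested 7-point, 24 h, 37 C, 5% CO2.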

Assay [16] is described as follows: qHTS for Activators of Parkin Expression: LOPAC Validation Assay (FLuc Reporter) (AID 720573; active means well fitted curve in the direction sought with a large enough effect; an effect the other way counts as inactive or inconclusive). The gist of the method:
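Cells seeded, 24 h; compounds pinned, 7-pt dose response; 24 h at 37 C/5% CO2; volume reduced; FLuc reagent 10 min RT; luminescence read. Normalization: DMSO = 0, positive control = 100%.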

T1 sequence (P35557 whole entry, looked up): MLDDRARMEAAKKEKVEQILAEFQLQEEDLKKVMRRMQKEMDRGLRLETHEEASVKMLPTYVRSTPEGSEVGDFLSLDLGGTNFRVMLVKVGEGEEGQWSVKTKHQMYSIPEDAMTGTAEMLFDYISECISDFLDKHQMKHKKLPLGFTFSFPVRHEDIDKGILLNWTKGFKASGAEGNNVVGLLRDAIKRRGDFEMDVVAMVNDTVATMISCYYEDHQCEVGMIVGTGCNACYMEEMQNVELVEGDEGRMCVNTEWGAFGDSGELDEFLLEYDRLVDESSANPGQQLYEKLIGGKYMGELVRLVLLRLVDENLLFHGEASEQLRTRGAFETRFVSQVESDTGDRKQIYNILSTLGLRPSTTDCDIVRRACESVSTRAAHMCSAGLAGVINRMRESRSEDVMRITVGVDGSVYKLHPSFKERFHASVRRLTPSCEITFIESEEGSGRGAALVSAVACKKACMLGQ
T1 sequence (Q14397 whole entry, looked up): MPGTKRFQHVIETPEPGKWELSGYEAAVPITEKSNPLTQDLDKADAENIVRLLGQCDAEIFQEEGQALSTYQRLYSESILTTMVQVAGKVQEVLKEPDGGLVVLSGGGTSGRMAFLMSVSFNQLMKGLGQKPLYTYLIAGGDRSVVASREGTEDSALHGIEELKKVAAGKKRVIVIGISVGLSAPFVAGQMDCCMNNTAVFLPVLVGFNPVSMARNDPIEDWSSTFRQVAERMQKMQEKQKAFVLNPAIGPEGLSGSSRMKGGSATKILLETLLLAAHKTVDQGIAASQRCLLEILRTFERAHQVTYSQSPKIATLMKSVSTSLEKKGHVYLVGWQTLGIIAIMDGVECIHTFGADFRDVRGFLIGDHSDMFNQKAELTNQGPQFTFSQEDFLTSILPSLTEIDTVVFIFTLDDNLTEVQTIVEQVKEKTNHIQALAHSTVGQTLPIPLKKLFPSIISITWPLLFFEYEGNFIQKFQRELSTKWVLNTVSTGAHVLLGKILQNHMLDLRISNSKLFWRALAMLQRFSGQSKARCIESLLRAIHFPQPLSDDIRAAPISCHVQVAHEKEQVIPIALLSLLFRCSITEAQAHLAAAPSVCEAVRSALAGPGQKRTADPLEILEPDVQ

As for `C/C(=C\C(=O)Nc1ccccc1C(=O)O)c1ccc2ccccc2c1`, in assay [1], the max response was 90.9% (inactive). Further, in assay [2], the remaining parasite growth % (stronger effect = lower value) is 32.7%. Also, the activity, percent of control in assay [3] stood at 101%. The remaining proliferation (% of control), lower = more inhibition in [4] worked out at 114%.

Turning to `Cc1c(C)c2c(c(C)c1O)CCC(C)(COc1ccc(CC3SC(=O)NC3=O)cc1)O2` (stereo not drawn), in [5], the molecule was called inactive. Moreover, the max response in assay [6] was 5.17% (inactive); in assay [1], 13.5% (inactive) and 17.4% (inactive); in [7], -10.3% (inactive). The remaining parasite growth % (stronger effect = lower value) in assay [2] was 93.1%. The activity, percent of control in assay [3] worked out at 80%. In addition, the remaining proliferation (% of control), lower = more inhibition in assay [4] is 46.8%. The parasite growth, % of DMSO control in [8] is 35.4%. Moreover, in [9], the parasite growth remaining, % of DMSO control (lower = more inhibition) is 83.4%. For the same molecule, the parasite growth, % of control (lower = inhibition) in [10] was 43.6%. In addition, in [11], the growth, % of control is 62.4%.

On to `Cc1oncc1C(=O)Nc1ccc(C(F)(F)F)cc1`, for which the outcome in [12] and in [13] was inactive. Moreover, the max response in assay [1] is 50.5% (inactive) and -6.39% (inactive) and -7.89% (inactive). Further, in assay [2], the remaining parasite growth % (stronger effect = lower value) was 104% and 91.9%. Also, the activity, percent of control in assay [3] was 94.9% and 88.9%. Also, in assay [4], the remaining proliferation (% of control), lower = more inhibition was 95% and 87.2%. The parasite growth, % of DMSO control in [8] worked out at 13.7%. Also, the parasite growth remaining, % of DMSO control (lower = more inhibition) in assay [9] worked out at 102%. In addition, in [10], the parasite growth, % of control (lower = inhibition) was found to be 61.2%. The same molecule returned a growth, % of control in assay [11] of 10.6%.

For `NCCc1ccc(O)c(O)c1`, the result in assay [14], in assay [16], in [12] and in assay [13] was inactive. Moreover, the Potency result in assay [15] was “inactive”. Moreover, the parasite growth, % of DMSO control in assay [8] turned out to be 74.8%. Moreover, in assay [9], the parasite growth remaining, % of DMSO control (lower = more inhibition) is 20.2%. Besides, the parasite growth, % of control (lower = inhibition) in [10] came to 39.7%. For the same molecule, the growth, % of control in [11] was 53.9%.

With `O=C(C1CC1)N1CC[C@@H](Cn2c(-c3ccc(-c4ccc5occc5c4)cc3)nc3cnccc32)C1`, the max response in assay [1] was -18.8% (inactive). Besides, the remaining parasite growth % (stronger effect = lower value) in assay [2] was 74.3%. Moreover, the activity, percent of control in assay [3] is 74.7%. The remaining proliferation (% of control), lower = more inhibition in assay [4] was found to be 55.2%. In [8], this molecule returned a parasite growth, % of DMSO control of 35%. Besides, the parasite growth remaining, % of DMSO control (lower = more inhibition) in assay [9] amounted to 78.6%. Moreover, the parasite growth, % of control (lower = inhibition) in assay [10] came to 46.6%.

Consider `CCOC(=O)C1=C[C@@]2(CC)CCCN3CCc4c(n1c1ccccc41)[C@H]32`, for which the max response in assay [1] was -2.64% (inactive). In assay [2], the remaining parasite growth % (stronger effect = lower value) stood at 66.2% [at 18.4 µM]. Besides, the activity, percent of control in assay [3] was 56.5% [at 18.4 µM]. Besides, in assay [4], the remaining proliferation (% of control), lower = more inhibition came out at 25.8% [at 18.4 µM].

`C1COC(NC(C2CC2)C2CC2)=N1`: the molecule was classed as inactive in assay [14], in [16], in assay [12] and in [13]. Moreover, in [15], the Potency entry was “inactive”. Moreover, the max response in [1] is 8.63% (inactive) and 12.8% (inactive). This molecule displayed a parasite growth, % of DMSO control in [8] of 72.7%. Moreover, the parasite growth remaining, % of DMSO control (lower = more inhibition) in assay [9] is 88.7%. Further, the parasite growth, % of control (lower = inhibition) in assay [10] came to 67.2%. The molecule also gave a growth, % of control in assay [11] of 82.6%.

Regarding `Nc1cccc(S(=O)(=O)N2CCCN(S(=O)(=O)c3ccc4c(c3)OCCO4)CC2)c1`, the max response in assay [1] was 3.74% (inactive). For the same molecule, in assay [2], the remaining parasite growth % (stronger effect = lower value) turned out to be 111%. Also, the activity, percent of control in assay [3] was 101%. Also, in [4], the remaining proliferation (% of control), lower = more inhibition was 70.3%. In addition, the parasite growth, % of DMSO control in assay [8] was determined as 257%. For the same molecule, in assay [9], the parasite growth remaining, % of DMSO control (lower = more inhibition) was 102%. For the same molecule, in assay [10], the parasite growth, % of control (lower = inhibition) was determined as 120%.

Turning to `CCN(CCCO)CCCOc1ccc2c(Nc3cc(CC(=O)Nc4cccc(F)c4)[nH]n3)ncnc2c1`, the Potency in [1] was 743 nM (active). The remaining parasite growth % (stronger effect = lower value) in assay [2] is -1.31%. The activity, percent of control in assay [3] was 1.34%. The remaining proliferation (% of control), lower = more inhibition in assay [4] was determined as 0.759%.

On to `O=C(O)COCCN1CCN(C(c2ccccc2)c2ccc(Cl)cc2)CC1` (stereo not drawn), for which the outcome in assay [14], in assay [16], in assay [12] and in assay [13] was inactive. Moreover, in [15], the Potency entry was “inactive”. In addition, in [1], the max response was -12% (inactive) and 28.9% (inactive). Besides, in assay [8], the parasite growth, % of DMSO control was 82.3%. Moreover, the parasite growth remaining, % of DMSO control (lower = more inhibition) in [9] came to 104%. Moreover, the parasite growth, % of control (lower = inhibition) in assay [10] was 72.8%. In [11], this molecule showed a growth, % of control of 91%.

Regarding `COc1cc(Nc2ncc3c(n2)-c2ccc(Cl)cc2C(c2c(F)cccc2OC)=NC3)ccc1C(=O)O`, the max response in assay [1] is -8.12% (inactive). The remaining parasite growth % (stronger effect = lower value) in assay [2] was found to be 89.5%. For the same molecule, the activity, percent of control in assay [3] was 78.1%. Also, the remaining proliferation (% of control), lower = more inhibition in assay [4] stood at 61.2%. In [8], this molecule had a parasite growth, % of DMSO control of 24.7%. The parasite growth remaining, % of DMSO control (lower = more inhibition) in [9] is 69.6%. Further, the parasite growth, % of control (lower = inhibition) in assay [10] is 39.4%.
